In PubChem BioAssay AID1117359 (Southern Research Institute, 2015):
Screen size: about 1,500 compounds; about 460 (31%) were called active.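 Rule for the calls: active = viability at or below 80% at any tested concentration, marking the compound as toxic; inactive = the rest.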 A selection follows. Results with a measured potency or affinity are listed apart.

Experiment: THP-1 cell cytotoxicity, dose response, cytotoxicity control for Vif-APOBEC3G degradation inhibitor project, THP-1 cells (AID 1117359)
Details: THP-1 viability, CellTiter-Glo luminescence, 72 h; series mostly up to 40 µM

Compound | outcome
COC(=O)C1=C(O)/C(=C/c2cccc(OC)c2O)N=C1C | inactive
Cc1cc(O)c(C(C)C)cc1N=Cc1ccc([N+](=O)[O-])cc1 | inactive
O=[N+]([O-])/C(C(Cl)=C(Cl)Cl)=C(/NC1CC1)Sc1ccccc1 | inactive
CN1OC[C@@H]2CN(C(=O)C(C)(C)C)[C@H](c3cccc(Oc4ccccc4)c3)C[C@@H]21 | inactive
COc1ccc(C2CC(=O)Oc3cc(OC)ccc32)cc1 (stereo unspecified) | inactive
Cc1ccc(C(=O)C2=C(O)C(=O)N(c3ncccn3)C2c2ccc(F)cc2)o1 (stereo unspecified) | inactive
O=C(O)/C=C/c1ccc(S(=O)(=O)N2CCN(CCN3C(=O)C4C5C=CC(C5)C4C3=O)CC2)cc1 (stereo unspecified) | inactive
O=S(=O)(O)c1cccc2c(N=Nc3ccc(O)c4ncccc34)cccc12 | inactive
O=[N+]([O-])c1cc2ccccc2c(O)c1O | inactive
CN(CC(=O)Nc1ccccc1Cl)C(=O)Cn1cc(C(F)(F)F)cc(Cl)c1=O | inactive
Cc1[nH]c(=O)nc(NN=Cc2ccc(Cl)cc2)c1C(=O)Nc1ccc(Cl)cc1 | inactive
CC(=C/C(=O)O)/C=C/c1ccc(Cl)o1 | inactive
COc1ccccc1C(=O)Nc1ccc(-c2nnc(SCC(=O)O)n2C)cc1 | inactive
O=C(CSc1nnc(-c2ccco2)c(-c2ccco2)n1)Nc1ccccc1 | inactive
O=[N+]([O-])c1ccc(-c2c[nH]c(=S)[nH]2)cc1 | inactive
CCOc1ccc(/C=C2\NC(=S)NC2=O)cc1 | inactive
COc1ccc(-c2cc(-c3ccco3)[nH]c(=O)c2C#N)cc1 | inactive
CC1CCC/C(=C\Nc2ccc(C(=O)O)c(O)c2)C1=O (stereo unspecified) | inactive
CCNC(=O)COC(=O)c1cc(-c2ccco2)nc2ccccc12 | inactive
CN(C)[C@@H]1C(=O)C(C(=O)NCN2CCCC2)=C(O)[C@@]2(O)C(=O)C3=C(O)c4c(O)cccc4[C@@](C)(O)C3CC12 (stereo partly specified) | inactive
Cc1cc(/C=C2\SC(=S)NC2=O)c(C)n1C | inactive
COC(=O)Cc1ccc(NC(=S)NNC(=O)C2CC2)cc1 | inactive
O=c1[nH][nH]c(=O)c2nc(Nc3ccccc3)ncc12 | inactive
CCN(CC)c1ccc(C=Nc2ccc(N(C)C)cc2)c(O)c1 | inactive

Compound | outcome
Cc1ccccc1NC(=O)Cc1nc(COC(=O)Cc2ccccc2F)cs1 | inactive
CN(C)c1ccc(/C=C/C#N)cc1 | inactive
CCCc1cc(=O)[nH]c(SCC(=O)c2c(C)[nH]c3ccccc23)n1 | inactive
COc1ccc(NC(=O)CSc2nc3c(cc2C#N)CN(C)CC3)cc1 | inactive
COc1ccc(NC2=NC(C)(CO)CS2)cc1 (stereo unspecified) | inactive
COc1ccc(NC(=O)CCCSc2ccccc2)cc1 | inactive
CCOC(=O)/C(=C\c1ccccc1)NC(=O)c1ccccc1 | inactive
COc1ccc2cc(C3C(C#N)=C(N)OC(C)=C3C(C)=O)c(Cl)nc2c1 (stereo unspecified) | inactive
Cc1ccc(C2C(C#N)=C(N)Oc3c2oc(CO)cc3=O)o1 (stereo unspecified) | inactive
NS(=O)(=O)c1ccc(CCNC2CC(=O)N(Cc3ccccc3)C2=O)cc1 (stereo unspecified) | inactive
CN(Cc1cn(C)nc1-c1cccc(Cl)c1)Cc1nccn1C | inactive
Nc1ccc(N2CCN(CCCCN3C(=O)C4CCCN4C3=O)CC2)cc1 (stereo unspecified) | inactive
Nc1cc(C(=O)O)ccc1N1CCCCC1 | inactive
O=C(CN1C(=O)NC(c2ccc(F)cc2)C1=O)Nc1ccc2c(c1)OCCO2 (stereo unspecified) | inactive
COc1cccc(NC(=O)N2CCN(c3nnnn3-c3ccccc3)CC2)c1 | inactive
O=C(Cn1c(=O)oc2ccccc21)N1CCN(S(=O)(=O)c2ccccc2)CC1 | inactive
CC(C)(C)c1ccc(NC(=S)NCc2cccnc2)cc1 | inactive
O=S(=O)(c1ccc(OCC(O)CN2CCC(Cc3ccccc3)CC2)cc1)N1CCOCC1 (stereo unspecified) | inactive
C/C(=N\NC(=O)c1cnccn1)c1ccc([N+](=O)[O-])cc1 | inactive
N/C(=N\OC(=O)COc1ccc([N+](=O)[O-])cc1)c1cccnc1 | inactive
O=C1CC(Nc2ccc(N3CCOCC3)cc2)C(=O)N1Cc1ccccc1 (stereo unspecified) | inactive
Cc1cc(SCC2=NNC(=O)C2)c(Cl)cc1Cl | inactive
CCCCc1nc2sc3c(=O)[nH]cnc3c2c2c1CCCC2 | inactive
CC(C)Cc1nc2oc3c(NCC(C)O)ncnc3c2c2c1CCCC2 (stereo unspecified) | inactive

Compound | outcome
CCCCc1cc(C(=O)Cc2ccccn2)c(O)cc1O | inactive
COc1ccc(C(=O)OCC(=O)c2c(N)n(C)c(=O)n(C)c2=O)cc1OC | inactive
NC(=O)C1Cc2ccccc2CN1C(=O)c1nn(Cc2ccccc2)c(=O)c2ccccc12 (stereo unspecified) | inactive
Cc1cccc2nc(C(=O)Nc3cccc(C(=O)NC4CC4)c3)cn12 | inactive
Cc1onc(-c2ccccc2)c1CNC(=O)C1COc2ccccc2O1 (stereo unspecified) | inactive
O=C(O)Cc1ccc(N=Nc2c(O)c(C(=O)O)cc3ccccc23)cc1 | inactive
Nc1cccc2cc(S(=O)(=O)O)ccc12 | inactive
O=C1CC(N2CCOCC2)C(=O)N1c1ccc(Cl)cc1 (stereo unspecified) | inactive
O=C(O)c1ccc2c(c1)C1C=CCC1C(c1ccncc1)N2 (stereo unspecified) | inactive
S=C1NC2(CCCCCC2)N=C1c1ccccc1 | inactive
CC(NC(=O)c1ccco1)C1CCCO1 (stereo unspecified) | inactive
S=c1[nH]nc(Cn2nnc3ccccc32)n1-c1ccccc1 | inactive
COc1cc(/C=C(\CC(=O)O)c2nc3ccccc3s2)cc(OC)c1O | inactive
COc1ccccc1/C=C/C=C1N=C(/C=C/c2ccc(Cl)cc2)OC/1=O | inactive
C/C=C/c1ccc(OCC(=O)N2CCc3cc(OC)c(OC)cc3C2)c(OC)c1 | inactive
COc1cc(/C=N/NC(=O)c2ccc(NS(=O)(=O)c3cccs3)cc2)cc(OC)c1O | inactive
CCc1ccccc1NC(=O)N1CCc2ccccc21 | inactive
CCN1CNC(=S)N(CCc2ccccc2)C1 | inactive
Cc1cc(C)n2nc(C(=O)OCC(=O)N(C)CC(=O)Nc3ccc(F)cc3)nc2n1 | inactive
CCN1CCN(C(=O)CN(C)S(=O)(=O)c2ccc(OC)c(C)c2)CC1 | inactive
CCOC(=O)CNC(=O)Cn1cnc2c(nnn2-c2ccc(F)cc2)c1=O | inactive
COC/C=C/C1=CC2=CC(=O)C(C)(OC(=O)C3CCCC3)C(=O)C2=CO1 (stereo unspecified) | inactive
Clc1ccccc1N=Nc1ccccn1 | inactive
